Compound activity deposited in PubChem BioAssay by National Center for Advancing Translational Sciences (NCATS).
A selection: hits, their analogues and other compounds. The true share with any hit is near 9.4%.
Rab9 prom act – qHTS Assay for Rab9 Promoter Activators; Huh7 Rab9 promoter-luciferase reporter, luminescence, 24 h; Potency, µM (doses to about 9.22 µM), for inactives: at the highest dose activation, negative = inhibition, hits mostly activators; actives 2.8% (n = 320,000); also: % of control where 0% means no effect; nearly all actives have a fitted effect of over 60% in size
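Promoter activation is measured as luciferase luminescence in Huh7 cells stably transfected with a Rab9 promoter–luciferase construct, following 24 h compound exposure at 37 °C and 10 min reagent incubation at ambient temperature.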
ELG1 genotox – qHTS screen for small molecules that induce genotoxicity in human embryonic kidney (HEK293T) cells expressing luciferase-tagged ELG1; HEK293T ELG1-luciferase reporter, luminescence, 16 h; Potency, µM (doses to about 46 µM), for inactives: top-dose activity change, positive = activation, most hits filed as activators; actives 1.3% (n = 330,000); AID 504466, 2011; also: % of control where 0% means no effect; nearly all actives have a fitted effect of over 60% in size
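Luminescence read-out: rising ELG1-luciferase signal, reflecting elevated ELG1 protein under genetic stress, flags genotoxic compounds. Cells were treated for 16 hr at 37 °C before ONE-Glo detection.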
FLuc counter – qHTS profiling assay for firefly luciferase inhibitor/activator using purifed enzyme and Km concentrations of substrates (counterscreen for miR-21 project); Luciferin 4-monooxygenase (Photinus pyralis), P08659; purified FLuc, Km substrates, luminescence inhibition; Potency, µM (titrated, usually from 57.5 µM), for the others: at the top dose activity change, negative = inhibition, most hits filed as inhibitors; actives 6.9% (n = 360,000); AID 588342, 2011;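 also: plate controls were vehicle for no effect and reference inhibitor for full effect; nearly all actives have a fitted effect of over 55% in size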
Target sequence (P08659 whole entry, looked up): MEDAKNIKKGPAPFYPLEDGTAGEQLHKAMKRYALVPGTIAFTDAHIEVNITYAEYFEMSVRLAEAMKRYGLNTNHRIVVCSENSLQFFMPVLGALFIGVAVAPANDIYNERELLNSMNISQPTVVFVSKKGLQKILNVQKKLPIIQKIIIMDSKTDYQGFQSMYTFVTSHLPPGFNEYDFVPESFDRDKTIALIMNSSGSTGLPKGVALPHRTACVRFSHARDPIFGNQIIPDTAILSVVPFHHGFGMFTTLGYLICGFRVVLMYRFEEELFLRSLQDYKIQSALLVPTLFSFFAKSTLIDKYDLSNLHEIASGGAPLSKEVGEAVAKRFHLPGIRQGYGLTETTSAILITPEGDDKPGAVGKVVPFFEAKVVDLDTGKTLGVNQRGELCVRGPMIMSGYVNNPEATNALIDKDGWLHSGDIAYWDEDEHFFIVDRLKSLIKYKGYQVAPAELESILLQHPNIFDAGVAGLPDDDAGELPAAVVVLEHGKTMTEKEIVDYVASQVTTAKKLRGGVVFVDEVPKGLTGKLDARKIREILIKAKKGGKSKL
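Purified P. pyralis luciferase (10nM final) with 10uM D-luciferin and 10uM ATP (Km levels) in 50mM Tris acetate pH 7.5, 10mM Mg acetate, 0.01% Tween-20, 0.05% BSA; qHTS 6-point titration, ~60 µM downward; luminescence read.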
SMN2 splice up – qHTS Assay for Enhancers of SMN2 Splice Variant Expression; actives 2.8% (n = 210,000); Potency, µM (titrated, usually from 46.1 µM), inactives show at the highest dose activity change, positive = activation, hits mostly activators; AID 1458, 2008; HEK293 SMN2-luciferase splicing reporter, luminescence, 30-36 h; also: % of control where 0% means no effect; nearly all actives have a fitted effect of over 55% in size
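HEK293 cells carry an SMN2 minigene-luciferase reporter in which exon 7 inclusion puts luciferase in frame. Cells were seeded at 2000 cells/well, attached for 10-12 hours, then exposed to compounds for 30-36 hours at 37C before ONE-Glo luminescence.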
ELG1 repair inh – qHTS screen for small molecules that inhibit ELG1-dependent DNA repair in human embryonic kidney (HEK293T) cells expressing luciferase-tagged ELG1. HEK293T ELG1-luciferase reporter, luminescence, 16 h; DNA damage induced by 5-fluorouridine. actives 2.3% (n = 330,000). AID 504467, 2011. Potency, µM (titrated, usually from 46.1 µM), inactives show top-dose activity change, negative = inhibition, usual class: inhibitors; also: % is scaled to controls: 0 for no effect and ±100 for the full control effect; nearly all actives have a fitted effect of over 55% in size
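In this reporter screen, reduction of luminescence relative to DMSO vehicle indicated activity. Compounds and 5-fluorouridine were added together to 2,000 cells per well, incubated for 16 hr at 37 °C, then developed with ONE-Glo.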
NPC1 promoter act – qHTS Assay for NPC1 Promoter Activators; Huh7 NPC1 promoter luciferase reporter, 24 h; Potency, µM (highest dose often 9.22 µM), inactives show top-dose activation, most hits filed as activators; actives 2.4% (n = 320,000); also: % of control where 0% means no effect; nearly all actives have a fitted effect of over 60% in size
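Luminescence from an NPC1 promoter-driven luciferase reporter in stably transfected Huh7 cells was measured after 24 h compound treatment at 37 °C, followed by 10 min ambient incubation with luciferase detection reagent.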
The depositor's hits bear a star; ? = inconclusive; . = no result shown; [ ] = dose if it differs, or a comment. Calls follow the shape of the dose curve; as a rule, active = well fitted curve in the direction sought with a large enough effect; inconclusive = small, poorly fitted or top-dose-only effect, or another doubt; inactive = no such curve, though single readings can be large; an effect the other way counts as inactive or inconclusive. Potency is read from the fitted curve at half-maximal effect.

SMILES	Rab9 prom act	ELG1 genotox	FLuc counter	SMN2 splice up	ELG1 repair inh	NPC1 promoter act
S=C(NCCN1CCOCC1)Nc1ccc(-c2nc3ccccc3[nH]2)cc1	?	-4%	?	0%	12%	25%
O=C(Nc1cccc2ccccc12)c1ccc([N+](=O)[O-])o1	-8%	-10%	2%	.	?	-13%
CCCN(CC1CC1)C(=O)CSc1nnc(-c2cc(-c3cccs3)nc3ccccc23)o1	0%	-5%	3%	-28%	9.2µM*	-1%
COc1ccc(NC(=O)NC(=O)c2ccccc2)cc1	0.71µM*	?	?	.	?	1µM*
Cc1nn(-c2ccccc2)c(Cl)c1/C=N/Nc1nnc(C)c(=O)[nH]1	-4%	-6%	-2%	.	-2%	-5%
N/C(=N\c1nc2ccccc2o1)NC(=O)c1ccccc1Br	?	6%	12µM*	.	?	?
Brc1ccc(OCCCOc2cccc3cccnc23)cc1	1%	7%	?	.	?	1%
Cc1cc(C)c2c(N)c(C(=O)Nc3ccc([N+](=O)[O-])cc3)sc2n1	0.79µM*	?	-3%	.	?	0.5µM*
Cn1sc(NC(=O)c2ccc(Cl)cc2)nc1=O	3.5µM*	?	2.4µM*	?	?	4µM*
CC(=O)c1sc(NC(=O)c2cccc(C)c2)nc1C	2µM*	5.2µM*	6.7µM*	14µM*	?	3.2µM*
O=C(NS(=O)(=O)c1ccc(Cl)cc1)c1ccccc1	12%	1%	-15%	10%	14%	-8%
COC(=O)C1=C(C)NC(=O)NC1c1ccc(N2CCC(c3ccccc3)=N2)cc1 (configuration not stated)	8%	-5%	-1%	.	?	1%
COc1cccc(NC(=O)Cn2cnc3c(nc4n3CCCCC4)c2=O)c1	.	.	-1%	.	.	.
c1ccc(COC(CN2CCCCCC2)CN2CCCCCC2)cc1	-6%	-16%	1%	.	?	-1%
Nc1nc(N)c(S(=O)(=O)c2ccccc2)c(Nc2ccc(F)cc2)n1	.	.	-6%	-5%	.	.
O=C(Nc1nnc(-c2cccnc2)o1)c1cccc([N+](=O)[O-])c1	-3%	-12%	-17%	-72%	18µM*	-2%
O=C(CSc1ccc2nc(-c3ccccc3)cn2n1)Nc1cccc(F)c1	.	.	7.6µM*	.	.	.
COc1ccccc1N(C)S(=O)(=O)c1ccc(C(=O)NC2CCCCC2)cc1	3%	-6%	.	.	23µM*	-1%
COc1ccc2[nH]c(C(=O)N3CCN(Cc4ccccc4)CC3)cc2c1OC	4%	6%	15µM*	.	17%	1%
CC1CCc2nc(NC(=O)C3CCCO3)sc2C1 (configuration not stated)	0.5µM*	1.2µM*	2.1µM*	2µM*	?	0.5µM*
O=C(Nc1nccs1)c1ccc(COc2ccccc2Br)o1	?	?	19µM*	-16%	-10%	27%
COc1ccc(/C=N/Nc2nncc3ccccc23)cc1	0.2µM*	0.26µM*	0.17µM*	0.71µM*	?	0.28µM*
Cc1cc(C(=O)Cn2nc(C(=O)O)c3ccccc3c2=O)c(C)n1-c1cccc(C(F)(F)F)c1	-7%	-1%	-3%	.	-12%	0%
O=C(Nc1cccc(-c2cn3ccccc3n2)c1)C1CC1	3%	?	13µM*	?	?	26%
COc1cc(-c2noc(-c3ccc(N4CCCCC4)c([N+](=O)[O-])c3)n2)cc(OC)c1OC	.	.	17µM*	.	.	.
SMILES	Rab9 prom act	ELG1 genotox	FLuc counter	SMN2 splice up	ELG1 repair inh	NPC1 promoter act
O=C(Nc1cccc(Cl)c1)c1cc(N=Nc2ccc([N+](=O)[O-])cc2Cl)ccc1O	-15%	-16%	12µM*	.	-5%	2%
Cc1ccc(C)c(N2C(=N)S/C(=C\c3ccc(-c4ccccc4C(=O)O)o3)C2=O)c1	-2%	2%	?	12%	6%	2%
COC(=O)c1ccccc1NC(=O)c1cc(C)nc2c1c(C)nn2-c1ccc(C)cc1	.	.	-1%	.	.	.
CS(=O)(=O)N1CCc2cc(-c3csc(NC(=O)C(c4ccccc4)c4ccccc4)n3)ccc21	-7%	-2%	0%	7%	10%	-1%
COc1ccc(NC(=O)NNC(=O)c2ccc3ccccc3c2O)c(OC)c1	6%	5%	-2%	.	0%	-4%
COc1ccc(-c2cc(C(=O)Nc3cccc(O)c3)no2)cc1	4µM*	?	0.38µM*	.	?	?
O=C(O)c1ccc(N=NN2CCCC2)cc1	2%	1%	-14%	9%	?	5%
O=C(O)c1ccc(N=N/C(=N\Nc2ccc(C(=O)O)cc2)c2ccccc2)cc1	?	12%	17µM*	.	?	?
Nc1c(C(=O)NCc2ccccc2)nnn1Cc1cccc(Br)c1	.	.	-7%	-5%	.	.
CCC1Oc2ccc(C)cc2N(CC(=O)NCc2ccc(F)cc2)C1=O (configuration not stated)	.	.	-8%	.	.	.
O=C(Nc1ccc2c(c1)CCCN2C(=O)c1cccs1)c1ccccc1C(F)(F)F	.	.	-3%	.	.	.
O=C(Nc1nnc(SCc2ccc(F)cc2)s1)c1ccc2ncsc2c1	?	?	?	13µM*	?	?
CC1CCN(C(=O)CSc2nnc3c(n2)[nH]c2ccccc23)CC1	-10%	-24%	6%	.	-19%	-4%
CC(=O)Nc1ccc(SCC(=O)c2c(N)n(Cc3ccccc3)c(=O)n(C)c2=O)cc1	4%	-9%	2%	.	?	5%
C/C(=N\OCc1ccc(C#N)cc1)c1ccc(S(=O)(=O)N(C)C)cc1	11%	1%	21µM*	.	-24%	?
O=C(O)c1ccc2c(c1)C(=O)N(CCc1ccccc1)C2=O	3%	0%	-3%	.	0%	3%
Cc1ccc(Nc2ncnc3ccccc23)cc1	1.8µM*	17%	12µM*	.	?	?
Cc1cnc(C(=O)Nc2ccc3c(c2)CCC3)cn1	0.5µM*	?	2.4µM*	11µM*	?	?
O=Cc1ccc(OCc2nnc(-c3ccccc3Br)o2)cc1	-1%	15%	?	.	?	-2%
O=C(c1cccc(COc2cccc3ccccc23)c1)N1CCCC1	2.5µM*	15%	17µM*	22µM*	?	?
O=C(CCCCCNC(=O)c1ccccc1Br)N=Nc1c(O)[nH]c2ccccc12	-1%	-12%	-4%	-3%	9.2µM*	-4%
